The results in this text go back to PubChem BioAssay.

Records with an inconclusive call do not appear. Active and inactive are the calls of the source.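 The calls were made as follows: active = cell viability at or below a set limit in both duplicate runs, the limit being the all-compound median minus 4 SD (cut at about 23% in these data, passing the limit was not always enough); inconclusive = no clear call, values can overlap the other calls; inactive = the rest.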

This test can be described thus: growth suppression of beta-catenin knockout HCT116, pilot screen, human colon tumor cells (AID 823).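 Also: 0% = wells killed by 20 µM Hyamine and 100% = untreated DMSO cell wells.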 As to conditions: CellTiter-Glo, 60 h, at 10 µM, hits give low values. Background: Cellular ATP, detected with luciferase, serves as a proxy for viable cell number.
For `O=C(O)CCc1ccc(-c2cccs2)n1NC(=O)c1ccc(Cl)cc1`, the viability was 98% (inactive).

On to `CCC(=O)N1CC2(C)CN(C(=O)CC)CC(C)(C1)C2`, for which the viability was 95.3% (inactive).

In the case of `O=C(Cc1cc(=O)[nH]c(=O)[nH]1)N1CCN(C(=O)c2ccco2)CC1`, the viability is 95.6% (inactive).

In the case of `CCCCc1ccc(Nc2ncnc3nc[nH]c23)cc1`, the viability was 106% (inactive).

Regarding `O=C1c2ccccc2C(O)N1c1ccc(Cl)cc1` (configuration not stated), the viability was 93.4% (inactive).

With `CN(C)c1ccc(C2N3CC4(C)CN2CC(C)(C3)C4O)cc1` (configuration not stated), the viability is 101% (inactive).

For `COc1cc2c(c(O)c1OC)C(=O)C(OC)CCC2` (configuration not stated), the viability is 97% (inactive).

Regarding `CCCC(=O)NCCCc1nc2ccccc2[nH]1`, the viability is 108% (inactive).

`COc1cc(OC)cc(OCC(O)Cn2cnc3cc(C)c(C)cc32)c1` (configuration not stated): the viability is 80.2% (inactive).

Turning to `CCCc1cc(C(=O)NCc2ccc(OC)cc2)no1`, the viability was 107% (inactive).

As to `O=C(NCCCN1CCCC1=O)c1ccccc1NS(=O)(=O)c1ccc(F)cc1`, the viability is 88.9% (inactive).

For `CCc1nnc(NC(=O)c2ccc(S(=O)(=O)N3CCOCC3)cc2)s1`, the viability was 105% (inactive).

As to `COc1cccc(C(c2sc3ncnn3c2O)N2CCc3ccccc3C2)c1` (configuration not stated), the viability is 104% (inactive).

On to `COc1cccc(-n2c(Cc3cc(=O)[nH]c(=O)[nH]3)nnc2SCC(=O)N2CCCCCC2)c1`, for which the viability was 99.3% (inactive).

In the case of `Cn1c(CSc2nc3ccccc3s2)n[nH]c1=S`, the viability was 96.9% (inactive).

On to `O=C(CN1CCOCC1)Nc1cc(Cl)ccc1Cl`, for which the viability was 92.6% (inactive).

With `CC(=O)N1CCc2c(sc(NC(=O)CN3C(=O)CCC3=O)c2C(N)=O)C1`, the viability is 100% (inactive).

As usually defined, the viability is a read-out of living cells in per cent, often relative to untreated cells.
